This passage reports Potency and activity (max response) results from PubChem BioAssay (NCATS).

Inconclusive results are not listed. Values without a mark were called inactive. Calls of active or inactive are those of the source. Calls come from the whole dose curve; as a rule, active = well fitted curve in the direction sought with a large enough effect; inconclusive = small, poorly fitted or top-dose-only effect, or another doubt; inactive = no such curve, though single readings can be large; an effect the other way counts as inactive or inconclusive.

Test [1] can be described thus: Viability qHTS for spleen associated tyrosine kinase inhibitor (SYKi) drug resistant MV4-11 cells (AID 1963824). Note: nearly all actives have a fitted effect of over 35% in size. Note: potency is the fitted concentration of half-maximal effect. An outline of the steps:
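SYK inhibitor-resistant MV4-11 AML cells, 500 per well, added to predispensed compounds and incubated 72 hr at 37 C, 5% CO2. Viability measured by CellTiter-Glo luminescence after 10 min at room temperature.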
(qHTS replaces the single test concentration by a dilution series.)

A short description of test [2]: Quantitative highthroughput screen to assess conditional lethalithy of NOMO1 cells grown in RPMI1640 with untreated serum (RPMI+s) (AID 1963876).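 For Viability: 100% = DMSO wells and 0% = empty wells without cells.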 Note: nearly all actives have a fitted effect of over 35% in size. Note: potency is the fitted concentration of half-maximal effect. The method, boiled down: (§1)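 Each medium arm—HPLM with 10% dialyzed FBS, or RPMI1640 with 5 mM glucose and 10% untreated or dialyzed FBS—was screened against an 11-point, 3-fold compound titration for 48 h at 37 °C, with CellTiter-Glo luminescence as endpoint.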

A short description of test [3]: Quantitative highthroughput screen to assess conditional lethalithy of P12 Ichikawa cells grown in Human Plasma-Like Medium with dialyzed fetal bovine serum (HPLM+ds) (AID 1963879). For Viability: series mostly up to about 46 µM. Note: nearly all actives have a fitted effect of over 35% in size. Note: potency is the fitted concentration of half-maximal effect. The following applies: Potency: viability. The method, boiled down:
as §1

Test [4] in a line: Quantitative highthroughput screen to assess conditional lethalithy of P12 Ichikawa cells grown in RPMI1640 with dialyzed fetal bovine serum (RPMI+ds) (AID 1963880).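 For Viability: 100% = DMSO wells and 0% = empty wells on each plate.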 Note: nearly all actives have a fitted effect of over 35% in size. Note: potency is the fitted concentration of half-maximal effect. As to conditions: Potency: P12-Ichikawa viability. An outline of the steps: as §1
A short description of test [5]: Quantitative highthroughput screen to assess conditional lethalithy of P12 Ichikawa cells grown in RPMI1640 with untreated serum (RPMI+s) (AID 1963881).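 For Viability: series mostly up to about 46 µM; 100% = DMSO wells and 0% = empty wells without cells.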 Note: nearly all actives have a fitted effect of over 35% in size. Note: potency is the fitted concentration of half-maximal effect. The following applies: Potency: viability. An outline of the steps: as §1
A short description of test [6]: Quantitative highthroughput screen to assess conditional lethalithy of SEM cells grown in RPMI1640 with unreated serum (RPMI+s) (AID 1963883).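 For Viability: 100% = DMSO wells and 0% = empty wells without cells.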 Note: nearly all actives have a fitted effect of over 35% in size. Note: potency is the fitted concentration of half-maximal effect. The method, boiled down:
as §1

Test [7] can be described thus: Quantitative highthroughput screen to assess conditional lethalithy of SEM cells grown in RPMI1640 with dialyzed fetal bovine serum (RPMI+ds) (AID 1963884).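 For Viability: series mostly up to about 46 µM; 100% = DMSO control wells and 0% = empty wells without cells.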 Note: nearly all actives have a fitted effect of over 35% in size. Note: potency is the fitted concentration of half-maximal effect. An outline of the steps:
as §1

Test [8] is described as follows: Cellular viability qHTS for adrenocortical cancer (ACC) cell line SW-13 (AID 1963989).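 For activity (max response): cells grown in serum-free medium with ITS supplement; % is set by controls: 0 for no effect and ±100 for the full control effect.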 Note: nearly all actives have a fitted effect of over 65% in size. Note: potency is the fitted concentration of half-maximal effect. As to conditions: SW-13 ACC cells viability, CellTiter-Glo, 48 h; activity (max response): stronger effect = lower value. An outline of the steps:
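48 h treatment, SW-13 in ITS/DMEM serum-free; doses up to 46 uM; readout CellTiter-Glo luminescence; curve fit four-parameter logistic.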

Test [9] can be described thus: Cellular viability qHTS for adrenocortical cancer (ACC) cell line NCI-H295R (AID 1963990). Note: nearly all actives have a fitted effect of over 60% in size. Note: potency is the fitted concentration of half-maximal effect. An outline of the steps:
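Compound titrations (up to 46 uM final) are applied to NCI-H295R cultures for 48 h at 37C. Viable cell number is estimated by CellTiter-Glo signal, normalised to DMSO and doxorubicin controls.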

Test [10] in a line: Quantitative highthroughput screen to assess conditional lethalithy of SEM cells grown in Human Plasma-Like Medium with dialyzed fetal bovine serum (HPLM+ds) (AID 1963882). For Viability: series mostly up to about 46 µM. Note: nearly all actives have a fitted effect of over 35% in size. Note: potency is the fitted concentration of half-maximal effect. An outline of the steps:
as §1

Test [11] is described as follows: Quantitative highthroughput screen to assess conditional lethalithy of NOMO1 cells grown in Human Plasma-Like Medium with dialyzed fetal bovine serum (HPLM+ds) (AID 1963878). The method, boiled down:
as §1

Turning to `Nc1[nH]c(=O)ncc1F`, the Potency entry in [1], in test [2], in [3], in test [4], in test [5] and in test [6] was “inactive” each time. Further, the Potency entry in test [7] and in [9] was “inactive” throughout. In addition, the activity (max response) in [8] is 6.88%.

In the case of `CN(C(=O)c1ccc(F)cc1C(F)(F)F)C1CCN(c2nnc(-c3ccnn3C)c3ccccc23)CC1`, in [1], the Potency was 18.4 µM (active). Besides, the Potency result in test [2], in test [10] and in [6] was “inactive” each time. Also, the activity (max response) in [8] is -13.3%.

Turning to `CN(C)C(=O)[C@H](O)[C@H](Cc1ccccc1)NC(=O)c1cc2cc(Cl)ccc2[nH]1`, the Potency in test [1] was 20.9 µM (active); in test [10], 2.09 µM (active); in test [6], 2.64 µM (active); in test [7] it was 2.35 µM (active). In addition, the Potency result in test [2] is “inactive”.

Consider `OC[C@H](Cc1ccccc1)Nc1nc(Oc2ccc3c(c2)CCC3)nc2c1ncn2Cc1ccc(-c2ccccc2)cc1`, for which the Potency in test [1] is 10.5 µM (active). The Potency entry in [2], in test [11], in [5], in test [6] and in test [7] was “inactive” each time.

Regarding `O=C(NC1CC1)c1cccc(-c2ccc3c(NC(=O)C4CC4)n[nH]c3c2)c1`, the Potency was 4.68 µM (active) in test [1]; 23.5 µM (active) in test [2]; 10.5 µM (active) in test [3]; 11.8 µM (active) in [4]; 11.8 µM (active) in [5]; 16.6 µM (active) in test [10]. In addition, the Potency in test [6] is 14.8 µM (active); in [7], 16.6 µM (active); in [8], 3.55 µM (active); in [9], 15.8 µM (active).

Consider `CCC(=O)NCC[C@@H]1CCc2ccc3c(c21)CCO3`, for which the Potency result in [1], in test [2], in test [11], in test [5] and in [9] was “inactive” in each case. Also, the Potency in test [10] is 3.32 µM (active); in [6], 5.26 µM (active); in test [7], 5.26 µM (active). Also, the activity (max response) in [8] was -6.57%.

`Cc1ccc(C(C)(O)c2nc3ccccc3s2)c(C)c1` (centres undefined): the Potency in test [1] was 16.6 µM (active); in test [2] it was 13.2 µM (active); in [3], 10.5 µM (active); in test [4] it was 18.7 µM (active); in test [5] it was 14.8 µM (active).
